# What was measured:
# Assay in all cases: DAPPL (digital affinity profiling via proximity ligation, sequencing); 10 mM Tris-HCl pH 7.5, 50 mM NaCl, 1 mM DTT, 4% glycerol, room temperature, 30 min; GST-TFs on glutathione beads, 16-mer random dsDNA library, 0.1% formaldehyde crosslink after washing; high values mean tight binding
# Conditions in all cases: protein: recombinant; tags: N-terminal GST; dsDNA, one strand shown
# FLI1 = biological target: T1, FLI1 (Homo sapiens, UniProt Q01543 1-452)
# T1 sequence: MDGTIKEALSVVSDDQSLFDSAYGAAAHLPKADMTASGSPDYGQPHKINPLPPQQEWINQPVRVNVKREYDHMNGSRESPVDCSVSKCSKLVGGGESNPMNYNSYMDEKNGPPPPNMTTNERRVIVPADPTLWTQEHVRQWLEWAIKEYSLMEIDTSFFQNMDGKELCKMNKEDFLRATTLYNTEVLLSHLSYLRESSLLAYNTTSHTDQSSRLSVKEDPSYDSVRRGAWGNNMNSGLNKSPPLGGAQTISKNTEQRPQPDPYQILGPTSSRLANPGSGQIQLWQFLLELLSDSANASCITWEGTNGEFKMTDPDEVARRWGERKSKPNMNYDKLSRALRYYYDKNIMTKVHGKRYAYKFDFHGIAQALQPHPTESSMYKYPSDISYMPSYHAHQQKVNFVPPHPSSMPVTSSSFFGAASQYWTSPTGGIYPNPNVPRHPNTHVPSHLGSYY
# In short: (§1)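 Binding signal is given per hexamer as its read frequency for a factor divided by its frequency in the tag-only sample. GST-fused human transcription factors were expressed in yeast, captured on glutathione beads, barcoded with DNA and pooled with that sample, then incubated with 200 nmole of a 16-mer random double-stranded DNA library in Tris/NaCl/DTT/glycerol buffer for 30 min at room temperature. The pools were then washed, crosslinked, proximity-ligated, amplified by PCR and sequenced on an Illumina NextSeq500.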
# ELK1 = biological target: T2, ELK1 (Homo sapiens, UniProt P19419 1-428)
# T2 sequence: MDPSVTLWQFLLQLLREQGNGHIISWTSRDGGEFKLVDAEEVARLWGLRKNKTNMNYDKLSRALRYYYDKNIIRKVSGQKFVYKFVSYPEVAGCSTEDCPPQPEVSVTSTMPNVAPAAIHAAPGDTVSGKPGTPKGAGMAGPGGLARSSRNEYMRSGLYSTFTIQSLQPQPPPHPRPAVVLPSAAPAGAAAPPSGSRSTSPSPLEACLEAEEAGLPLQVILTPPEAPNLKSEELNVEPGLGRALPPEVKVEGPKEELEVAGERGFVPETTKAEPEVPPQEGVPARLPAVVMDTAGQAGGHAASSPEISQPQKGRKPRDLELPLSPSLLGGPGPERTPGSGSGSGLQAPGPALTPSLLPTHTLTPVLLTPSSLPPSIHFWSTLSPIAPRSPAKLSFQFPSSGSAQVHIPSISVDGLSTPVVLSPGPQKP
# In short: as §1
# GABPA = biological target: T3, GABPA (Homo sapiens, UniProt Q06546 1-454)
# T3 sequence: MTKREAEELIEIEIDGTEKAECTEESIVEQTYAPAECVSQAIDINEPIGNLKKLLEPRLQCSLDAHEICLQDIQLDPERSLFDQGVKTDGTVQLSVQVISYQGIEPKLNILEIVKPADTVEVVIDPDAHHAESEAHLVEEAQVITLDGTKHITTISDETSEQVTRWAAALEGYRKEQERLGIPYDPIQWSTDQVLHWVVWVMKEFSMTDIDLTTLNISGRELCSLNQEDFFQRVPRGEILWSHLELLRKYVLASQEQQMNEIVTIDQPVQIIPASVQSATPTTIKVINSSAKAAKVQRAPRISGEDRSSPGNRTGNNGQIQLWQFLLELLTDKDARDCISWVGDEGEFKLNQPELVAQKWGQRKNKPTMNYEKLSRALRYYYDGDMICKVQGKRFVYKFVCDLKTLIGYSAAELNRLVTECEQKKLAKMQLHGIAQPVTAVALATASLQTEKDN
# In short: as §1
# ERG = biological target: T4, ERG (Homo sapiens, UniProt P11308 1-479)
# T4 sequence: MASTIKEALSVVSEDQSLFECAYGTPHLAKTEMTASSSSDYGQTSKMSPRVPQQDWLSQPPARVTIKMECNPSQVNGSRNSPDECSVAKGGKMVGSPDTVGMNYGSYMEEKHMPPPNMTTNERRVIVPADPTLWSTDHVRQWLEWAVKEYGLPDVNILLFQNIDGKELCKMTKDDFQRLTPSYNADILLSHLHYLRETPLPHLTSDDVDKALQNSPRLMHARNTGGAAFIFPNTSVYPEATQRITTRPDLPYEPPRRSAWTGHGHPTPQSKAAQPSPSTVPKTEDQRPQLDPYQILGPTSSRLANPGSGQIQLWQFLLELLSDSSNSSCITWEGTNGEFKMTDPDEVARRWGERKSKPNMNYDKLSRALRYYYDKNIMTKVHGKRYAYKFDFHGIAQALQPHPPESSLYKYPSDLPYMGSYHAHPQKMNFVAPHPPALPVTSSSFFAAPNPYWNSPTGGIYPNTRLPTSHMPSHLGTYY
# In short: as §1
# ELF1 = ELF1 (Homo sapiens, UniProt P32519 1-619)
# In short: as §1
# EHF = biological target: T5, EHF (Homo sapiens, UniProt Q9NZC4 1-300)
# T5 sequence: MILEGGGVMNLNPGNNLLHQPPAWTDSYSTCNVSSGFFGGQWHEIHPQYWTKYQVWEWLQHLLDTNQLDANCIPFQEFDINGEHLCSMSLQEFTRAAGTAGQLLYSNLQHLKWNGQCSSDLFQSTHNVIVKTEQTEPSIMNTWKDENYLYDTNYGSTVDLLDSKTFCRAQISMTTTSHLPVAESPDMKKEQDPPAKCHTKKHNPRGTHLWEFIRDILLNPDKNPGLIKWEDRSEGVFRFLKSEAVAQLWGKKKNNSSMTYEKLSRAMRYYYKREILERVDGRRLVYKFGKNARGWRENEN
# In short: as §1
# SPI1 = SPI1 (Homo sapiens, UniProt P17947 1-270)
# In short: as §1
# SPIB = SPIB (Homo sapiens, UniProt Q01892 1-262)
# In short: as §1
# ELK3 = biological target: T6, ELK3 (Homo sapiens, UniProt P41970 1-407)
# T6 sequence: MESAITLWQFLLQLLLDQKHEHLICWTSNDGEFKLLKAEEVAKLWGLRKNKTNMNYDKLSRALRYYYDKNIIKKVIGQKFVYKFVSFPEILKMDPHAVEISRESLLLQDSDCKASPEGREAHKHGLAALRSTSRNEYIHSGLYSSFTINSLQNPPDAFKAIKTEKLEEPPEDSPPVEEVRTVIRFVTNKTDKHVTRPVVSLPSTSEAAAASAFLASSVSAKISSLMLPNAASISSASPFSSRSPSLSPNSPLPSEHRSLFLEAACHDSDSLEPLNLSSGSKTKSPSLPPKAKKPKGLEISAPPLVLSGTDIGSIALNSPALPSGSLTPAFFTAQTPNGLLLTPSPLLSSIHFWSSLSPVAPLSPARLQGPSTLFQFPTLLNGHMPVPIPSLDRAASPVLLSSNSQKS
# In short: as §1
# FEV = biological target: T7, FEV (Homo sapiens, UniProt Q99581 1-238)
# T7 sequence: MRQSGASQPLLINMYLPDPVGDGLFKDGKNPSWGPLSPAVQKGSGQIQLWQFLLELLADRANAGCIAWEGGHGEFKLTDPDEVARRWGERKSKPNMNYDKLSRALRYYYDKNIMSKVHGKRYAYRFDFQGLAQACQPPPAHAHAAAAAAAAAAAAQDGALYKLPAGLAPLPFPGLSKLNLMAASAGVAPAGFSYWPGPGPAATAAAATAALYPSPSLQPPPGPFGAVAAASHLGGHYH
# In short: as §1
# ETV5 = ETV5 (Homo sapiens, UniProt P41161 1-510)
# In short: as §1
# SPIC = biological target: T8, SPIC (Homo sapiens, UniProt Q8N5J4 1-248)
# T8 sequence: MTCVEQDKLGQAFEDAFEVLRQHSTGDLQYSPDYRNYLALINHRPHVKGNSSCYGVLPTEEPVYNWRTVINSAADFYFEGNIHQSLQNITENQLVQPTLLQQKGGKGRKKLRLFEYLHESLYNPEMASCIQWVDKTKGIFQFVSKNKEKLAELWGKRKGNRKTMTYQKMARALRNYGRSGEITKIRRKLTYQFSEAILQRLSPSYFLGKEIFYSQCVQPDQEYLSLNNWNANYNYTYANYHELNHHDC
# In short: as §1
# ELF4 = ELF4 (Homo sapiens, UniProt Q99607 1-663)
# In short: as §1
# ELK4 = biological target: T9, ELK4 (Homo sapiens, UniProt P28324-2 1-405)
# T9 sequence: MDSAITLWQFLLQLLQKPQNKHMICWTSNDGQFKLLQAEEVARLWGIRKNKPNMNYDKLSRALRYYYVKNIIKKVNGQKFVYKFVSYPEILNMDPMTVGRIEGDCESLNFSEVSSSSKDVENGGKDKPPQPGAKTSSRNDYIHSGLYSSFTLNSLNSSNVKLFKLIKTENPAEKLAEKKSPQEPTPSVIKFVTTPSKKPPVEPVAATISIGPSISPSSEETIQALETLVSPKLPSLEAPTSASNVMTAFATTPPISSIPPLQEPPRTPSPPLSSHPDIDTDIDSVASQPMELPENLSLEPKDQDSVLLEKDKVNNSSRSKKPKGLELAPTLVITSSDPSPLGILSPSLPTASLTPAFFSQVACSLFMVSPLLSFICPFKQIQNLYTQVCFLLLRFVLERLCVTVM
# In short: as §1
# ETV2 = biological target: T10, ETV2 (Homo sapiens, UniProt O00321 1-342)
# T10 sequence: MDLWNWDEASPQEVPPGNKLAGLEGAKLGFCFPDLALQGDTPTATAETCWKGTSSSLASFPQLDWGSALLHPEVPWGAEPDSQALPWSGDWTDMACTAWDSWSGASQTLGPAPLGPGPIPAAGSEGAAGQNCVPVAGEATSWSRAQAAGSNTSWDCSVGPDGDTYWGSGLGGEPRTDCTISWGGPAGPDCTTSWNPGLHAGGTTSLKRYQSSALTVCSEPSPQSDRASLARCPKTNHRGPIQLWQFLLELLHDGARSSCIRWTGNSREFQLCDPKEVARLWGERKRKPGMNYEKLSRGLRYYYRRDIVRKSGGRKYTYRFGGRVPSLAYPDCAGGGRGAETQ
# In short: as §1
# ELF3 = biological target: T11, ELF3 (Homo sapiens, UniProt P78545 1-371)
# T11 sequence: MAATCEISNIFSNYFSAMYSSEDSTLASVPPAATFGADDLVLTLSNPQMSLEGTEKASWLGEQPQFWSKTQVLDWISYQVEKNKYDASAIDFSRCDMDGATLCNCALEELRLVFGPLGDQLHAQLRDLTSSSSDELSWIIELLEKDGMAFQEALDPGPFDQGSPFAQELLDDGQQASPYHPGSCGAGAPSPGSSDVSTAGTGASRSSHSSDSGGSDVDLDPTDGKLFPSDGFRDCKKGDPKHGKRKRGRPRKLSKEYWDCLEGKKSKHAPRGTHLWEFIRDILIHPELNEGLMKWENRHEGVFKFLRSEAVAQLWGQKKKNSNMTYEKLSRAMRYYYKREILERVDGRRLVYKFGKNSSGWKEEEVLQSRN
# In short: as §1
# ETV1 = ETV1 (Homo sapiens, UniProt P50549 1-477)
# In short: as §1
# ELF4, sequence (Q99607 whole entry): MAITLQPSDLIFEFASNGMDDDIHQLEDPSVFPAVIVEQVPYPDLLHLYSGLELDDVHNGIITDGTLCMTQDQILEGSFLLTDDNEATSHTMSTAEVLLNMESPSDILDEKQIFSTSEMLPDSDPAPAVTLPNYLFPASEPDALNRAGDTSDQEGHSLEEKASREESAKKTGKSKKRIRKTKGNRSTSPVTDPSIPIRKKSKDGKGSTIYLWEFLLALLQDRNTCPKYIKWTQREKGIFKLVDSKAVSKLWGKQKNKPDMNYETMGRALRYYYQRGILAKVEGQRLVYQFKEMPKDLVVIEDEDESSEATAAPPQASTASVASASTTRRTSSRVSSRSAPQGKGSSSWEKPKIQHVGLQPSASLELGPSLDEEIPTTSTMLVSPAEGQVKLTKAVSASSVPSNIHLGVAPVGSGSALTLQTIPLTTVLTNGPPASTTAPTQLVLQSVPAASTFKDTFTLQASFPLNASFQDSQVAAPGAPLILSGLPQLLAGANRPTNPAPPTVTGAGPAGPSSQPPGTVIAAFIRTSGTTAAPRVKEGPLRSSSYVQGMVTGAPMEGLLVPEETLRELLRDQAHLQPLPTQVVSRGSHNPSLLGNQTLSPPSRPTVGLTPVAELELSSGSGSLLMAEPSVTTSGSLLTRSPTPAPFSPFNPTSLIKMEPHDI
# ETV1, sequence (P50549 whole entry): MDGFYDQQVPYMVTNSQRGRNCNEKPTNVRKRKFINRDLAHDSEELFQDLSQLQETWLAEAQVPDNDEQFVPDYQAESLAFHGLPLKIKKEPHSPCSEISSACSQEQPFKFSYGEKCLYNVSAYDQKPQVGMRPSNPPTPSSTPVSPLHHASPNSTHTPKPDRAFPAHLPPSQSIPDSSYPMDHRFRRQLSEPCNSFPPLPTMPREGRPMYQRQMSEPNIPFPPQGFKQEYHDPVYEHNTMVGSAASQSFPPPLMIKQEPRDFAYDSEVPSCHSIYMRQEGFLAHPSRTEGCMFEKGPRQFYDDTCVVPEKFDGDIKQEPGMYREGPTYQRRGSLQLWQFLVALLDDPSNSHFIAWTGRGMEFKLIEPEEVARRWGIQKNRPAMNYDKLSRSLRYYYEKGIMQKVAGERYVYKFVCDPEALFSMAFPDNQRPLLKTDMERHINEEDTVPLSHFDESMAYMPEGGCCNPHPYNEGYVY
# SPIB, sequence (Q01892 whole entry): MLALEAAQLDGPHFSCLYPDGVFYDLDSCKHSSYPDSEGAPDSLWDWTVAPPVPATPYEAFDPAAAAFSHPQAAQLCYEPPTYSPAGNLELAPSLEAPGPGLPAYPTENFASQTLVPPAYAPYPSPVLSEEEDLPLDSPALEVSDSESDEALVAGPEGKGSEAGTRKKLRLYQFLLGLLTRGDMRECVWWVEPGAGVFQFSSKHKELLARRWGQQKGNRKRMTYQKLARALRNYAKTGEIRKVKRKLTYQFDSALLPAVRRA
# ELF1, sequence (P32519 whole entry): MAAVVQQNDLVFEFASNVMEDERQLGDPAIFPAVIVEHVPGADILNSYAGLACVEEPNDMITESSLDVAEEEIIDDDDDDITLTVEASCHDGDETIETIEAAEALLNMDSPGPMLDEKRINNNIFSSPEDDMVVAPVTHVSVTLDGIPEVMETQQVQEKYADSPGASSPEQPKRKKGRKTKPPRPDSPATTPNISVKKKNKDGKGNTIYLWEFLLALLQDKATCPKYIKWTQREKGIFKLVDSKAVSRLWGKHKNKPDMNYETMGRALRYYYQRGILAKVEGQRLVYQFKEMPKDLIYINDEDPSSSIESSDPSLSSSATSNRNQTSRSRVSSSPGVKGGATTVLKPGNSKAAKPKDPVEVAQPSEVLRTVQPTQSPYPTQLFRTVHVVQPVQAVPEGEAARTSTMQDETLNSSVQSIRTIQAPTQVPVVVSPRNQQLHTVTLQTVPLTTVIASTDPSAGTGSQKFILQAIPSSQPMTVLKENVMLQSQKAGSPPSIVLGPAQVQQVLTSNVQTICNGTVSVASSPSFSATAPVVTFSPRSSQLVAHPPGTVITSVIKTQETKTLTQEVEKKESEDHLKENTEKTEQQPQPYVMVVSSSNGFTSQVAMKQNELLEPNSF
# ETV5, sequence (P41161 whole entry): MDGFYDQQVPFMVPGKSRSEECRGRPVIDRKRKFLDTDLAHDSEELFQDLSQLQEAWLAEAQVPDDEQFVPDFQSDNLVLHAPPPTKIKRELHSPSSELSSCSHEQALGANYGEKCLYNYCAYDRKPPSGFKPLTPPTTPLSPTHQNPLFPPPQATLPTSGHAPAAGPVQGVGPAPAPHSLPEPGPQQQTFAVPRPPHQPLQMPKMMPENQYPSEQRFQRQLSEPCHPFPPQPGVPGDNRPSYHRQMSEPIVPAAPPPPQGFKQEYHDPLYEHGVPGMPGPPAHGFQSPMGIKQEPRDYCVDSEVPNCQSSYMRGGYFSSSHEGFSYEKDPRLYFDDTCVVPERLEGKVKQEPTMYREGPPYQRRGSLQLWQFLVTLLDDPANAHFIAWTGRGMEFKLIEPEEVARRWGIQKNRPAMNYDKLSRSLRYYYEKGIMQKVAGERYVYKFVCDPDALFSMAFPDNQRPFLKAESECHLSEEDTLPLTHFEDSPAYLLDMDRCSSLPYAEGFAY
Sequence,binding signal (FLI1),binding signal (ELK1),binding signal (GABPA),binding signal (ERG),binding signal (ELF1),binding signal (EHF),binding signal (SPI1),binding signal (SPIB),binding signal (ELK3),binding signal (FEV),binding signal (ETV5),binding signal (SPIC),binding signal (ELF4),binding signal (ELK4),binding signal (ETV2),binding signal (ELF3),binding signal (ETV1)
CCTGCC,"1.17 fold enrichment (6-mer frequency, TF over GST control)","1.34 fold enrichment (6-mer frequency, TF over GST control)","1.25 fold enrichment (6-mer frequency, TF over GST control)","1.3 fold enrichment (6-mer frequency, TF over GST control)","1.31 fold enrichment (6-mer frequency, TF over GST control)","1.39 fold enrichment (6-mer frequency, TF over GST control)","1.28 fold enrichment (6-mer frequency, TF over GST control)","1.43 fold enrichment (6-mer frequency, TF over GST control)","1.13 fold enrichment (6-mer frequency, TF over GST control)","1.33 fold enrichment (6-mer frequency, TF over GST control)","1.34 fold enrichment (6-mer frequency, TF over GST control)","1.28 fold enrichment (6-mer frequency, TF over GST control)","1.28 fold enrichment (6-mer frequency, TF over GST control)","1.14 fold enrichment (6-mer frequency, TF over GST control)","1.26 fold enrichment (6-mer frequency, TF over GST control)","1.27 fold enrichment (6-mer frequency, TF over GST control)","1.26 fold enrichment (6-mer frequency, TF over GST control)"
CGTATC,"1.2 fold enrichment (6-mer frequency, TF over GST control)","1.3 fold enrichment (6-mer frequency, TF over GST control)","1.29 fold enrichment (6-mer frequency, TF over GST control)","1.28 fold enrichment (6-mer frequency, TF over GST control)","1.23 fold enrichment (6-mer frequency, TF over GST control)","1.25 fold enrichment (6-mer frequency, TF over GST control)","1.11 fold enrichment (6-mer frequency, TF over GST control)","1.2 fold enrichment (6-mer frequency, TF over GST control)","1.21 fold enrichment (6-mer frequency, TF over GST control)","1.28 fold enrichment (6-mer frequency, TF over GST control)","1.13 fold enrichment (6-mer frequency, TF over GST control)","1.19 fold enrichment (6-mer frequency, TF over GST control)","1.2 fold enrichment (6-mer frequency, TF over GST control)","1.16 fold enrichment (6-mer frequency, TF over GST control)","1.15 fold enrichment (6-mer frequency, TF over GST control)","1.13 fold enrichment (6-mer frequency, TF over GST control)","1.18 fold enrichment (6-mer frequency, TF over GST control)"
